Bioassay records (PubChem)
Rows were chosen to be rich in hits. Some 3.7% of all compounds tested hit in one or more screens of this group.
UGM FP inh – blocks M. tuberculosis UGM enzyme | 320,000 compounds, 0.06% hits | P9WIQ1 | AID 504406 | inhibition, % at 10 µM | purified UGM, fluorescence polarization probe displacement; in the data active means inhibition above about 10%, passing the limit was not always enough; inconclusive means no clear call, values can overlap the other calls
Rv3671c inh – inhibitors of M. tuberculosis serine protease Rv3671c; P9WHR9; inhibition, % at 5.96 µM; 320,000 compounds, 0.048% hits; in the data active means inhibition above about 38%;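 further: extracellular domain of Rv3671c used as enzyme; 0% = enzyme with DMSO and 100% = no enzyme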
FadD28 binding – blocks FadD28 binding to the bisubstrate probe; fluorescence polarization; inhibition, % at 12.5 µM; 360,000 compounds, 0.22% hits; AID 588549; in the data active means inhibition above about 8.5%, passing the limit was not always enough; inconclusive means no clear call, values can overlap the other calls
Mtb betalactam – beta-lactam sensitization of Mtb H37Rv; M. tuberculosis H37Rv growth with meropenem, percent inhibition; inhibition, % at 25 µM; 330,000 compounds, 0.27% hits; call rule not given here;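 further: growth measured after seven days incubation then overnight dye step; 0% = bacteria only wells and 100% = bacteria with antibiotic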
FBA Mtb inh – Mtb fructose-bisphosphate aldolase inhibition | 360,000 compounds, 2.3% hits | purified M. tuberculosis FBA, fluorescence read-out | P9WQA3 | inhibition, % at 1 µM;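 further: 0% = vehicle and 100% = reference inhibitor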
Target sequence (P9WQA3 whole entry, looked up): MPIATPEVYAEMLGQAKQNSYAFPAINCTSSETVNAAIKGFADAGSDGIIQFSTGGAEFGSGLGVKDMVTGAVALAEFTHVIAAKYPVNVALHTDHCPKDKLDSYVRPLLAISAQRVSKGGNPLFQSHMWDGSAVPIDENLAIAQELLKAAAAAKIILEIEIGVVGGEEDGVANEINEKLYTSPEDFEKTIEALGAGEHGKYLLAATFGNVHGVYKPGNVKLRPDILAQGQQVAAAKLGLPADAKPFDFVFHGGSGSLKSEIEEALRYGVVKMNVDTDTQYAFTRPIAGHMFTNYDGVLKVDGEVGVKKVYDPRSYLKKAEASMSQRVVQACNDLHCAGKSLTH
GDH-TPI counter-1 – inhibits GDH-TPI coupling enzymes, artifact for Mtb FBA screen; GDH-TPI coupled enzyme counterscreen, NADH absorbance; inhibition, % at 4.8 µM; 360,000 compounds, 1.2% hits; AID 588335; in the data active means inhibition above about 30%;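 further: 0% = DMSO wells and 100% = wells lacking the enzyme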
Mtb FBA confirm – confirmation of M. tuberculosis fructose-bisphosphate aldolase inhibitors | inhibition, % at 1 µM | purified M. tuberculosis FBA, fluorescence read-out | shares compounds with FBA Mtb inh | 5,600 compounds, 78% hits;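 further: 0% = vehicle wells and 100% = reference inhibitor wells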
GDH-TPI counter-2 – GDH-TPI inhibition counter-screen for FBA inhibitors. shares compounds with FBA Mtb inh. GDH-TPI coupled enzyme counterscreen, fluorescence. inhibition, % at 1 µM. 5,600 compounds, 81% hits. AID 652141; in the data active means inhibition above about 10%
GDH-TPI DR – inhibits GDH-TPI coupling enzymes in dose response; shares compounds with FBA Mtb inh; GDH-TPI coupled enzyme assay, fluorescence, artifact counterscreen; IC50, µM; 170 compounds, 79% hits; AID 652145; call rule not given here
* hit, by the source's call; ? = inconclusive; nt = no result given; + = active, no number. Unless noted, no stated cut-off is given here; in the data, active means inhibition above about 27%; inactive means the rest.

SMILES	UGM FP inh	Rv3671c inh	FadD28 binding	Mtb betalactam	FBA Mtb inh	GDH-TPI counter-1	Mtb FBA confirm	GDH-TPI counter-2	others
CCc1ccc(C(=O)C[n+]2cccc3cc(OC)ccc32)cc1	-1	nt	-2	12	41*	6	26	20*
O=C(Nc1cccc(Cl)c1)C1=CC=CN2CCS(=O)(=O)N=C12	-2	-3	-2	-7	0	30	nt	nt
COc1ccc(-c2ccc(C#N)c(SCC(=O)NC3CC3)n2)cc1OC	0	-6	2	-2	99*	25	108*	111*
CC(=O)Nc1ccc2c(c1)Cc1c(F)cccc1-2	nt	nt	0	nt	3	-3	nt	nt
N#Cc1nc(-c2ccccc2Cl)oc1N1CCN(C(=O)c2ccco2)CC1	-1	-5	-1	?	5	10	nt	nt
Cc1cccn2c(=O)c3cc(C(=O)NCC4CCCO4)c(=N)n(CCc4ccccc4)c3nc12 (stereo unspecified)	4	0	0	1	109*	-5	76*	64*
CCN(CC(=O)NCc1ccc(F)cc1)C(=O)/C=C/c1cc(OC)ccc1OC	nt	nt	-2	nt	45*	16	+	194*
O=C1NC(=S)NC(=O)C1=Cc1ccccc1C(=O)O	nt	nt	0	nt	3	5	nt	nt
C=CC[C@H](CC(=O)NCCO)C(=O)N[C@H](COC(=O)[C@@H](CC=C)Cc1ccc(F)cc1)Cc1ccccc1	2	-4	-3	-2	8	8	nt	nt
CC(=O)Nc1cccc(-c2ccnc3c2CC(C(=O)Nc2cccc(Oc4ccccc4)c2)O3)c1 (stereo unspecified)	nt	nt	-2	nt	2	10	nt	nt
Cc1cc(OCC(=O)N[C@@H](Cc2ccccc2)C(=O)O)c2c3c(c(=O)oc2c1)CCCC3	-1	-4	-10	2	51*	-6	161*	117*
O=C(NCCN1CCOCC1)c1ccc2ccccc2n1	-3	5	3	-18	0	6	nt	nt
O=C(Nc1nnc(Cc2ccccc2)s1)c1ccco1	1	5	1	6	-2	26	nt	nt
CCOc1ccc2oc(C(=O)OCC(=O)N3CCCC(C)C3)c(C)c2c1 (stereo unspecified)	-1	2	-2	36	49*	4	95*	78*
Cc1cc(N2CCOCC2)nc2cc(O)ccc12	-1	-4	1	-6	32*	14	87*	70*
N#Cc1ccc(CCc2ccccc2)[nH]c1=O	nt	nt	1	nt	31*	17	2	0
CCCN1/C(=C(\C#N)C2=NS(=O)(=O)c3ccccc32)N(C)c2ccccc21	nt	nt	-5	nt	-3	15	nt	nt
CCN1C[C@@H]2[C@@H]3C(=O)N(C)C(=O)[C@@H]3[C@](Cc3ccccc3)(C1=O)N2C(=O)c1ccccc1	nt	nt	-2	nt	7	1	nt	nt
COc1ccc2c(c1OC)C(=O)N1C(C(=O)O)Cc3c([nH]c4ccccc34)C21 (stereo unspecified)	1	-16	-4	2	36*	0	107*	89*
O=C(c1ccc2nc3ccc(Cl)cc3c(=O)n2c1)N1CCOCC1	-1	-3	-2	?	93*	13	+	+
COc1ccc(-c2cnc3nc(/N=C/N(C)C)nn3c2/N=C/N(C)C)cc1	0	-3	-2	-9	-4	13	nt	nt
COc1ccc(CCn2c(=N)c(C(=O)NC3CCCC3)cc3c(=O)n4ccccc4nc32)cc1OC	1	-11	-1	8	-2	9	nt	nt
Cn1c(=O)c2cc(NC(=O)NCc3ccc(F)cc3)ccc2n1C/C=C/c1ccccc1	nt	nt	-3	nt	60*	2	26	25*
CCOC(=O)CCNC(=O)N1CCC(CCOc2ccccc2)(C(=O)OCC)CC1	1	-2	-5	-8	2	-10	nt	nt
CN(Cc1cccc(C(F)(F)F)c1)C(=O)[C@H]1O[C@@H](n2ccc(N)nc2=O)[C@H](O)[C@@H]1O	nt	nt	0	nt	4	nt	nt	nt
SMILES	UGM FP inh	Rv3671c inh	FadD28 binding	Mtb betalactam	FBA Mtb inh	GDH-TPI counter-1	Mtb FBA confirm	GDH-TPI counter-2	others
O=C(CNC1CCCCC1)Nc1cccc([N+](=O)[O-])c1	1	1	-3	89	1	-2	nt	nt
COc1cc2c(cc1OC)C(C1C(=O)CC(C)CC1=O)N(C(=O)CCl)CC2 (stereo unspecified)	0	6	-1	3	31*	1	11	5	GDH-TPI DR=>10
COc1ccc(/C=C(\C#N)C(=O)N=CN(C)C)cc1	0	-7	0	-3	-1	10	nt	nt
N#CC(C#N)=C1SC(=Nc2ccccc2)C(=Nc2ccccc2)N1c1ccccc1	nt	nt	-4	nt	-2	1	nt	nt
CCC(=O)N1CCN(CCN=CC2=C(O)CC(c3ccc(OC)cc3)CC2=O)CC1 (stereo unspecified)	2	0	0	8	59*	6	88*	82*
Cc1noc(C)c1C(=O)Nc1nc2ccc(Cl)cc2s1	1	-4	-1	80	9	12	nt	nt
Cc1c(Cc2ccccc2)c(=O)oc2cc(OCC(=O)N[C@@H](Cc3ccccc3)C(=O)O)ccc12	-2	5	-4	-3	92*	10	165*	136*
COCCNC(=O)c1c(N)n(CCC2=CCCCC2)c2nc3ccccc3nc12	1	-20	-4	0	54*	13	77*	56*
CC(=O)c1ccccc1NC(=O)COC(=O)/C(=C/c1ccccc1)n1nnnc1C	-1	4	-1	10	-1	-4	nt	nt
Cc1c(C)c2ccc(OC(C)C(=O)NC3CCN(Cc4ccccc4)CC3)cc2oc1=O (stereo unspecified)	3	-2	-3	5	84*	-7	8	-3
Clc1ccc(-c2nnc(-c3ccccc3)o2)cn1	-1	nt	nt	5	8	-8	nt	nt
N#Cc1nc(-c2cccc3ccccc23)oc1NCCN1CCCCC1	2	-2	-1	21	70*	11	195*	188*
CCOC(=O)C(=CN=C(N)Nc1nc2ccccc2o1)C(=O)OCC	-1	0	0	85	32*	16	29*	23*
COP(=O)(OC)c1nc(-c2ccccc2)oc1NCc1ccccc1	-2	-4	-1	5	107*	5	86*	70*
O=C1c2ccccc2NC(c2c(Cl)cccc2Cl)N1Cc1ccccc1 (stereo unspecified)	3	-7	-1	4	26	2	nt	nt
CCN(CC)S(=O)(=O)c1ccc2c3c(cccc13)C(=O)N2	-1	-1	-2	7	6	16	nt	nt
CC(=O)OCc1nc2sc(C)c(C)c2c(=O)[nH]1	2	-9	-2	-3	0	-4	nt	nt
CN(C)c1oc(-c2ccccc2[N+](=O)[O-])nc1C#N	0	5	1	0	3	4	nt	nt
